Rows were chosen to be rich in hits. Some 11% of all compounds tested hit in one or more screens of this group.
HCV inhibitor – HCV inhibition | Huh7.5.1 HCVcc-Cre infection, luciferase reporter, 44 h | Potency, µM (top dose mostly 41.8 µM), for the others: at the top dose activity change, negative = inhibition, most hits filed as inhibitors | actives 3.4% (n = 340,000)
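Cells seeded at 1,000/well and cultured 4 h, then compounds added followed by HCVcc-Cre virus (~0.5 moi). After 44 h further culture, luciferase substrate was added, plates held 15 min at room temperature, and luminescence read for 15 sec.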
Pf growth 96h – inhibits malaria parasite growth, 96 h. P. falciparum luciferase reporter growth, 96 h. Potency, µM (doses to about 28.7 µM), for inactives: at the top dose activity change, negative = inhibition, hits mostly inhibitors. actives 6.9% (n = 320,000)
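Plates of compound plus infected erythrocytes (2% hematocrit, 0.05% parasitemia final) incubate 96 hours, 37 C, 5% CO2. Detection reagent added; reduced luminescence from the parasites' luciferase reporter flags inhibition.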
Pf growth 48h – inhibits P. falciparum growth in the first generation, 48 h. P. falciparum luciferase growth in erythrocytes, 48 h. Potency, µM (top dose mostly 28.7 µM), without a hit: top-dose activity change, negative = inhibition, usual class: inhibitors. actives 5.9% (n = 310,000). AID 504832
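Cell-based growth assay: transgenic P. falciparum expressing firefly luciferase, cultured in red cells within RPMI 1640 containing 0.5% w/v Albumax, 24 mM bicarbonate and gentamycin. A drop in luciferase activity indicates inhibition.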
AMA1 RON2 block – AMA1-RON2 (P. falciparum) interaction inhibition; AlphaScreen AMA1-biotinylated RON2 peptide binding; Potency, µM (top dose mostly 58.2 µM), for inactives: at the top dose activity change, negative = inhibition, actives largely listed as inhibitors; AID 720542; actives 0.2% (n = 360,000);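 further: 0% = vehicle wells and -100% = peptide control; nearly all actives have a fitted effect of over 45% in size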
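AMA1 (3D7) with his tag at 25 nM final met compounds first, then biotinylated RON2 peptide at 25 nM; detection used donor plus acceptor beads, 10 µg/mL apiece, read by AlphaScreen after 30 min at room temperature.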
Numbers without * were called inactive; ? = inconclusive; / = no result shown; [ ] = another dose, or the depositor's remark. The call rests on the fitted dose curve; in most records, active means well fitted curve in the direction sought with a large enough effect; inconclusive means small, poorly fitted or top-dose-only effect, or another doubt; inactive means no such curve, though single readings can be large; an effect the other way counts as inactive or inconclusive. Unless noted, on the % scale 0 is the no-effect control and ±100 the full control effect; potency means the concentration at half of the fitted maximal effect.

SMILES | HCV inhibitor | Pf growth 96h | Pf growth 48h | AMA1 RON2 block
CC1=C(C(=O)OC2CCCCC2)C(c2ccc(C)o2)C2=C(CC(C)(C)CC2=O)N1 (stereo unspecified) | 3% | -18% | 12µM* | 15%
CCc1ccccc1NC(=S)N(CCCN1CCOCC1)Cc1cccs1 | -2% | 2.6µM* | -17% | 0%
Cc1ccc(C(=O)OCC(=O)Nc2nc(-c3ccccc3)cs2)cc1NC(=O)c1ccco1 | 11µM* | -2% | 30% | 28%
CCN(CC)c1ccc(C(=O)N/N=C(\C)c2ccc(O)cc2)cc1 | -27% | 10µM* | ? | 1%
CCC(CCC(=O)Nc1nncs1)C(=O)O (stereo unspecified) | / | 24% | / | /
COc1cc2ncnc(NCc3ccc(C)cc3)c2cc1OC | 20% | ? | ? | 3%
O=C(C[n+]1ccccc1)N/N=C/c1ccc(Br)cc1 | 4% | 2.9µM* | 10µM* | 19%
CCc1nc2c(OCCOc3ccc(F)cc3)cccn2c1N(C)C(=O)c1ccc(OC)cc1 | / | / | / | -10%
Oc1c(N=Nc2ccc(F)cc2)ccc2ccccc12 | 0% | 11% | 122% | 1.8µM*
COC(=O)[C@]12CCCCC=C1N(CCC1=CCCCC1)C(=O)[C@H](CC(=O)N1CCN(C(=O)C3CC3)CC1)C2 | / | / | / | -8%
CN1CCN(C(=O)C2=C[C@H](c3ccc4c(c3)OCO4)C[C@H](OCCCCO)O2)CC1 | 14% | / | / | 7%
COc1ccccc1NS(=O)(=O)c1cc(NC(=O)CN2C(=O)NC3(CCCCC3)C2=O)ccc1C | 13µM* | / | / | -3%
COCCN(C(=O)Cc1cccs1)C(C(=O)NCc1ccc(OC)cc1)c1ccc(C)cc1 (stereo unspecified) | ? | 5.9µM* | 8.3µM* | -1%
COc1ccc2c(=O)cc(CO)oc2c1 | 20% | / | / | 7%
O=C(NC(=S)Nc1ccccc1N1CCCCC1)c1ccccc1 | 11µM* | -19% | 0% | 48%
O=C(Cn1c(=O)c(=O)n(Cc2ccccc2)c2ccc(Cl)cc21)Nc1cccc(F)c1 | ? | 13µM* | 2% | 6%
CC(=O)c1ccc(OCCCC(=O)Nc2ccc(S(=O)(=O)N3CCOCC3)cc2)cc1 | ? | ? | -38% | -13%
CC(=O)/C(C#N)=C1\NC(=O)C(Cc2ccccc2C)S1 (stereo unspecified) | 8% | -18% | ? | -4%
COc1ccc(-n2nc([N+](=O)[O-])c(=NCc3ccc4c(c3)OCO4)n2O)cc1 | ? | 7.4µM* | 243% | -29%
CCOc1ccc(N=C(NN)c2ccc3ccccc3n2)cc1 | ? | -3% | 85% | 35%
Cc1c(C(=O)c2ccc(Cl)cc2Cl)cnc2cc3c(cc12)OCO3 | 10µM* | 13µM* | 8.3µM* | -18%
COc1ccc(-c2cc(C(=O)Nc3c(F)cc(F)cc3Br)no2)cc1 | -28% | 8.3µM* | 30% | 8%
COCCCN1CC(=O)N2C(c3ccccc3)c3[nH]c4ccccc4c3C[C@H]2C1=O (stereo partly specified) | 30% | ? | / | -9%
NC(N)=N/N=C/c1ccc(OS(=O)(=O)c2ccccc2)cc1 | ? | -14% | 2.1µM* | -3%
O=C(C1CC1)N1CCc2cc(Br)cc(S(=O)(=O)NCCN3CCOCC3)c21 | 0% | ? | 8% | 4%
SMILES | HCV inhibitor | Pf growth 96h | Pf growth 48h | AMA1 RON2 block
O=C(N=C1SC2CS(=O)(=O)CC2N1Cc1ccc(F)cc1)C1CCCO1 (stereo unspecified) | 9% | 55% | 20% | 15%
CCO[C@@H]1OC(C(=O)N2CCCCCCC2)=C[C@H](c2csc3ccccc23)[C@H]1CCCO | -16%[8.37 µM] | ? | 8.3µM* | -8%
CCc1ccc2cc3c(cc2n1)C(=O)c1ccccc1-3 | / | / | / | -3%
COc1cc(OC)cc(-c2c(-c3cccs3)c3cc(-c4cccc5[nH]ccc45)ccc3n2C)c1 | ? | ? | 2.3µM* | -10%
C=CCC[C@@H](CCCCC)OC(=O)/C=C/[C@H](O)[C@@H](O)C[C@@H](O)CC=C | / | / | / | 3%
CS/C(Nc1cc(Cl)ccc1Cl)=C(/C#N)C(=O)c1ccco1 | -11% | 5.9µM* | 3.3µM* | -6%
CC[N+](C)(C)CC/C=C1/c2ccccc2Sc2ccc(Cl)cc21 | -13% | 1.7µM* | 3.7µM* | 4%
COC(=O)c1ccccc1NC(=O)c1ccc(COc2cc(C)cc(C)c2)o1 | 12% | 4.1µM* | ? | -6%
Cc1cc(C)c(Nc2cc(S(=O)(=O)O)c(N)c3c2C(=O)c2ccccc2C3=O)c(C)c1 | 13% | ? | ? | 28µM*
Cc1cc(C)c2c(n1)nn1c(NCCOCCO)cc(C)nc21 | 5% | / | 2% | ?
COc1ccc(N=Nc2n(C)c3ccccc3[n+]2C)cc1 | / | 0.52µM* | 0.74µM* | /
CCOC(=O)N=Nc1c2ccccc2c2nc3no[nH]c3nc12 | 0.56µM* | 19% | 1µM* | 7%
CCOc1cc(/C=N/NS(=O)(=O)c2ccc(OC)cc2)ccc1OCCN1CCOCC1 | 6% | 5.2µM* | 0% | -18%
OCc1c[nH]c2ccccc12 | -9% | ? | ? | -6%
CCOc1ccc(N(CC(=O)NCc2ccc(F)cc2)C(=O)c2ccco2)cc1 | -5% | ? | -2% | -11%
COCC1CCN(Cc2cn(-c3ccccc3F)nc2-c2cc(C)sc2C)CC1 | 11% | -51% | ? | -14%
Cc1nn(-c2ccccc2)c2sc(C(=O)NNC(=O)COc3ccccc3)cc12 | -26% | 11% | 6% | 54%
Nc1nonc1-n1nnc(C(=O)N/N=C/c2ccc(OCc3ccccc3)cc2)c1CNc1ccccc1 | ? | ? | -15% | 0%
CNC(=O)C1CC(=O)N(Cc2ccc3c(c2)OCO3)C(=Nc2ccc(OC)cc2)S1 (stereo unspecified) | 7% | ? | ? | 4%
O=C(CSc1ccc(-c2cccnc2)nn1)Nc1ccc(Br)cc1 | 13µM* | ? | -17% | 4%
Cc1nn(C(C)C(=O)NNC(=S)Nc2ccc(Cl)cc2)c(C)c1[N+](=O)[O-] (stereo unspecified) | 5% | / | -3% | 46%
COC(=O)c1c(C)n(-c2ccc(C)cc2)c2ccc(O)cc12 | ? | 4.1µM* | / | -9%
COCC(C)NCc1cccc2ccccc12 (stereo unspecified) | -23% | 4.7µM* | 17% | -17%
Cc1cc(C(=O)NCC(c2ccco2)N(C)C)no1 (stereo unspecified) | 5% | 9.3µM* | 10% | 21%
CCc1nccn1S(=O)(=O)c1ccc(OC)c(C)c1C | 14% | 47% | / | 17%
SMILES | HCV inhibitor | Pf growth 96h | Pf growth 48h | AMA1 RON2 block
CC(C)CCNC(=O)c1c(CSc2ccc(Cl)cc2)noc1C(=O)NCc1ccccc1 | 49% | / | / | 26%
CCCOC(=O)c1ccc(Cl)c(NC(=O)c2cccnc2)c1 | / | 32% | ? | /
CC1=CC(C)(C)N(S(=O)(=O)c2ccc(F)cc2)c2ccc(C)cc21 | ? | 15µM* | / | 1%
COc1ccc2c(c1)C(C)CC(C)(C)N2C(=O)CSc1nc2ccccc2s1 (stereo unspecified) | ? | 10µM* | ? | 5%
COc1cccc(C2c3[nH]c4ccccc4c3C[C@H]3C(=O)N(CCCOC(C)C)CC(=O)N23)c1 (stereo partly specified) | 17% | ? | -20% | -6%
O=C(C[n+]1ccccc1)N/N=C/c1ccc(Cl)c(Cl)c1 | 31% | ? | 8.3µM* | -19%
COCCn1c(SCC(=O)Nc2ccc3c(c2)OCCO3)nc2c(c1=O)SC(C)C2 (stereo unspecified) | -14% | ? | 7% | 2%
